# Measured values reported in the supplement of paper PMC6522484.
# ± gives the standard deviation of the averaged measurements.
# How the values were obtained:
# DLD1 [1] = assay: cell viability (CellTiter-Glo) relative to plate median (fraction of plate median); higher = more viable cells; conditions: 5 µM; treatment time 24 h; reporter: 7TFP
# How it was run: (§1)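 Colorectal cancer cell lines stably carrying lentiviral TCF/Wnt firefly luciferase reporters (7TFP or TCF4/Wnt) were plated in 384-well plates and, 24 h later, given library compounds at a final 5 µM for 24 h. Firefly luciferase or CellTiterGlo luminescence was read on parallel plates with a Tecan F500 reader. Each well's signal was normalised to the plate median in webcellHTS2 (additive, without log transformation). Values are the mean of two independent replicates.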
# HCT116 = assay: as above; conditions: 5 µM; treatment time 24 h; reporter: TCF4/Wnt
# How it was run: as §1
# SW480 [2] = assay: as above; conditions: 5 µM; treatment time 24 h; reporter: 7TFP
# How it was run: as §1
# DLD1 [3] = assay: TCF/Wnt firefly luciferase reporter signal relative to plate median (fraction of plate median); higher = higher Wnt reporter signal; conditions: 5 µM; treatment time 24 h; reporter: 7TFP
# How it was run: as §1
# SW480 [4] = assay: as above; conditions: 5 µM; treatment time 24 h; reporter: 7TFP
# How it was run: as §1
SMILES,cell viability (DLD1 [1]),cell viability (HCT116),cell viability (SW480 [2]),TCF/Wnt firefly luciferase reporter signal (DLD1 [3]),TCF/Wnt firefly luciferase reporter signal (SW480 [4])
CC1(C)C=CC(=O)[C@@]2(C)C1CC(=O)[C@]1(C)C2CC[C@@]2(C)[C@H](c3ccoc3)OC(=O)C3OC321 (stereo not given in full),1 ± 0.012,0.71 ± 0.61,0.998 ± 0.018,0.99 ± 0.029,0.854 ± 0.13
COc1cc(C(=O)NCCCCCC(=O)O)cc(OC)c1OC,0.981 ± 0.015,0.921 ± 0.044,1.01 ± 0.014,0.865 ± 0.023,0.902 ± 0.046
C[N+](C)(C)C[C@H](O)CC(=O)[O-],0.964 ± 0.028,0.976 ± 0.022,0.965 ± 0.014,0.921 ± 0.014,0.961 ± 0.069
O=C(NCO)c1cccnc1,0.952 ± 0.027,0.921 ± 0.022,1.04 ± 0.028,1.02 ± 0.13,0.959 ± 0.013
C[C@H](CCC(=O)O)[C@H]1CC[C@H]2[C@@H]3[C@@H](O)C[C@@H]4C[C@H](O)CC[C@]4(C)[C@H]3CC[C@]12C,0.966 ± 0.029,1.01 ± 0.025,0.958 ± 0.028,0.89 ± 0.061,1.02 ± 0.09
O=c1c2cc(O)c(O)cc2oc2cc(O)c([C@@H]3O[C@H](CO)[C@@H](O)[C@H](O)[C@H]3O)c(O)c12,1.09 ± 0.13,1.045 ± 0.0071,1.05 ± 0.035,0.988 ± 0.06,0.957 ± 0.061
COc1ccc(-c2cc(=O)c3c(O)cc(O)cc3o2)cc1,1.03 ± 0.08,0.935 ± 0.019,1.05 ± 0.064,0.912 ± 0.026,1.01 ± 0.091
Cc1ccc2c(c1)CC[C@H]1CC(=O)CC[C@]21C,1.03 ± 0.035,1.05 ± 0.097,0.9365 ± 0.0021,0.941 ± 0.13,0.957 ± 0.0028
CC(=O)O[C@@H]1c2c(ccc3ccc(=O)oc23)OC(C)(C)[C@@H]1OC(=O)CC(C)C,0.979 ± 0.044,1.02 ± 0.029,0.931 ± 0.059,0.875 ± 0.066,0.959 ± 0.054
C=C(NC(=O)C(=C)NC(=O)c1csc(C2=N[C@@H]3c4csc(n4)[C@H]4NC(=O)c5csc(n5)[C@H]([C@](C)(O)[C@@H](C)O)NC(=O)[C@H]5CSC(=N5)/C(=C/C)NC(=O)[C@H]([C@@H](C)O)NC(=O)c5csc(n5)[C@]3(CC2)NC(=O)[C@H](C)NC(=O)C(=C)NC(=O)[C@H](C)NC(=O)[C@H]([C@@H](C)CC)N[C@@H]2C=Cc3c([C@H](C)O)cc(nc3[C@H]2O)C(=O)O[C@@H]4C)n1)C(N)=O,0.927 ± 0.044,1.05,0.999 ± 0.044,0.966 ± 0.18,1.05 ± 0.071
CC1(C)O[C@@H]2C[C@H]3[C@@H]4CCC5=CC(=O)CC[C@]5(C)[C@@]4(F)[C@@H](O)C[C@]3(C)[C@]2(C(=O)CCl)O1,0.921 ± 0.12,0.925 ± 0.074,0.977 ± 0.061,0.927 ± 0.042,1.01 ± 0.066
CN(C)CCCN1c2ccccc2CCc2ccc(Cl)cc21,1.04,0.984 ± 0.051,1.06 ± 0.021,1.06 ± 0.1,1.01 ± 0.055
"CC1=CC(=O)CC(C)(C)C1(O)/C=C/C(C)=C\C(=O)O (mixture of isomers) [ABSCISIC ACID (cis,trans; )]",1.05 ± 0.021,1.1 ± 0.021,1.03 ± 0.064,1.08 ± 0.092,1.18 ± 0.13
CCCCNS(=O)(=O)c1ccccc1 [N-butylbenzenesulphonamide (AB2)],0.978 ± 0.19,1 ± 0.022,0.964 ± 0.052,0.908 ± 0.13,0.919 ± 0.14
CC(C)(Sc1cc(C(C)(C)C)c(O)c(C(C)(C)C)c1)Sc1cc(C(C)(C)C)c(O)c(C(C)(C)C)c1,0.947 ± 0.034,0.987 ± 0.061,0.955 ± 0.028,1.01 ± 0.035,1.035 ± 0.0071
CC/C(=C(\c1ccccc1)c1ccc(OCCN(C)C)cc1)c1ccccc1,1.08 ± 0.05,1.04 ± 0.064,1.05 ± 0.021,0.872 ± 0.15,0.859 ± 0.14
Oc1cc2c(cc1O)C1c3ccc(O)c(O)c3OCC1(O)C2 (stereo not given),1.03 ± 0.028,1.04 ± 0.028,1 ± 0.023,0.944 ± 0.035,1.04 ± 0.035
Cc1nc(C)c(Cl)c(O)c1Cl,1.1 ± 0.099,1.03 ± 0.11,1.004 ± 0.0085,0.99 ± 0.029,0.917 ± 0.059
O=C(O)c1cc2ccccc2[nH]1,0.968 ± 0.011,0.994 ± 0.08,1.04 ± 0.028,1.12,1.08 ± 0.021
"C[C@@H]1CC(=O)c2c(ccc3c2C(=O)c2cccc(O)c2C3=O)C1 [Ochromycinone (Isoform C, Compound ID 7613)]",1.02 ± 0.091,1.08 ± 0.099,1.1 ± 0.064,1.09 ± 0.13,1.04 ± 0.11
C[C@H]1c2cccc(O)c2C(=O)C2=C(O)[C@]3(O)C(=O)C(C(N)=O)=C(O)[C@@H](N(C)C)[C@@H]3[C@@H](O)[C@@H]21,0.942 ± 0.096,0.964 ± 0.033,0.975 ± 0.0028,0.967 ± 0.23,1.03 ± 0.18
CCN(CC)C(=S)SSC(=S)N(CC)CC,0.764 ± 0.14,0.504 ± 0.17,0.938 ± 0.12,1.02 ± 0.41,0.842 ± 0.043
CN1CCN(C2=Nc3cc(Cl)ccc3Nc3ccccc32)CC1,1.12 ± 0.071,1.05 ± 0.1,1.005 ± 0.0071,0.916 ± 0.058,0.97 ± 0.043
COc1cc(C)cc2ccc(-c3ccc4c(c3O)[C@@H](C)N[C@H](C)C4)c(O)c12,1.17 ± 0.19,1.04 ± 0.077,1.05 ± 0.021,1.05,1.015 ± 0.0071
C/C=C/CCC(=O)c1cc(C)c(O)cc1O [Sohirnone A],1.04 ± 0.09,1.06 ± 0.1,0.9585 ± 0.0078,1.02 ± 0.082,0.969 ± 0.044
CC(=O)O[C@H]1C[C@@]2(C)[C@H](c3ccoc3)OC(=O)[C@H]3O[C@]32[C@@]2(C)C1[C@]1(C)C(C[C@H]2OC(C)=O)C(C)(C)[C@H](OC(C)=O)C[C@@H]1OC(C)=O (stereo partly drawn) [11alpha-ACETOXYKHIVORIN],0.973 ± 0.014,0.895 ± 0.088,0.941 ± 0.013,1 ± 0.14,1.05 ± 0.11
CN[C@H](CC(C)C)C(=O)N[C@H]1C(=O)N[C@@H](CC(N)=O)C(=O)N[C@H]2C(=O)N[C@H]3C(=O)N[C@H](C(=O)N[C@H](C(=O)O)c4cc(O)cc(O)c4-c4cc3ccc4O)[C@H](O)c3ccc(c(Cl)c3)Oc3cc2cc(c3O[C@@H]2O[C@H](CO)[C@@H](O)[C@H](O)[C@H]2O[C@H]2C[C@](C)(N)[C@H](O)[C@H](C)O2)Oc2ccc(cc2Cl)[C@H]1O,1.08 ± 0.11,1.01 ± 0.014,0.979 ± 0.012,1.09 ± 0.057,1.02 ± 0.035
CC(C)C[C@@H](NC(=O)[C@H](C)NC(=O)CNC(=O)[C@@H](NC=O)C(C)C)C(=O)N[C@@H](C)C(=O)N[C@@H](C(=O)N[C@H](C(=O)N[C@H](C(=O)N[C@@H](Cc1c[nH]c2ccccc12)C(=O)N[C@H](CC(C)C)C(=O)N[C@@H](Cc1c[nH]c2ccccc12)C(=O)N[C@H](CC(C)C)C(=O)N[C@@H](Cc1c[nH]c2ccccc12)C(=O)N[C@H](CC(C)C)C(=O)N[C@@H](Cc1c[nH]c2ccccc12)C(=O)NCCO)C(C)C)C(C)C)C(C)C,0.939 ± 0.13,0.903 ± 0.061,0.613 ± 0.072,0.885 ± 0.043,0.488 ± 0.077
